PNC assembly inh – blocks assembly of the perinucleolar compartment; PC3M PTB-GFP, PNC prevalence imaging, 16 h; hits give low values; AID 2417; activity change (PNC), negative = inhibition, % at 10 µM; actives 3.1% (n = 140,000);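 active = readout at or below -70, meaning at least 70% loss of cells showing the perinucleolar compartment, a nuclear body marking cancer cells; inconclusive = readout between -30 and a set limit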;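 note: plate controls were DMSO wells for no effect and camptothecin positive control wells for full effect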
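PC3M cells stably expressing PTB-GFP, 750–1000 cells/well, treated 16 h at 37 °C with compound (23 nl of library stock), in duplicate. After paraformaldehyde fixation and Hoechst stain, imaged at 20x; PNC prevalence scored by image analysis.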
ALOX15B inhib – blocks human 15-lipoxygenase 2 activity; O15296; purified 15hLO-2, xylenol orange hydroperoxide absorbance; Potency, µM (doses to about 57.1 µM), inactives show at the top dose activity change, negative = inhibition, usual class: inhibitors; actives 0.56% (n = 110,000); note: potency is the fitted concentration of half-maximal effect; nearly all actives have a fitted effect of over 60% in size
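Screening format was qHTS against 50 nM purified 15hLO-2 in Hepes pH 7.5 with detergent. Activity follows hydroperoxide formation from 45 uM arachidonic acid, measured as 573:405 nm absorbance ratio of the ferric-xylenol orange complex.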
IMPase cell inh – IMPase inhibition in cells | 120,000 tested, under 10 active | CHO-M1 cells, IP1 accumulation, HTRF TR-FRET ratio | inhibition (IP1 accumulation), % at 46.1 µM | P97697; active = well fitted curve in the direction sought with a large enough effect in the signal ratio, not every such curve was filed as active; inconclusive = small, poorly fitted or top-dose-only effect, or a change in a side signal; inactive = no such curve, though single readings can be large or run the other way; the % refers to the signal ratio;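 note: cells stimulated with carbachol in lithium chloride buffer; plate controls were DMSO basal wells for no effect and reference inhibitor wells for full effect; higher means more IMPase inhibition seen as more IP1 and lower FRET ratio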
Target sequence (P97697 whole entry, looked up): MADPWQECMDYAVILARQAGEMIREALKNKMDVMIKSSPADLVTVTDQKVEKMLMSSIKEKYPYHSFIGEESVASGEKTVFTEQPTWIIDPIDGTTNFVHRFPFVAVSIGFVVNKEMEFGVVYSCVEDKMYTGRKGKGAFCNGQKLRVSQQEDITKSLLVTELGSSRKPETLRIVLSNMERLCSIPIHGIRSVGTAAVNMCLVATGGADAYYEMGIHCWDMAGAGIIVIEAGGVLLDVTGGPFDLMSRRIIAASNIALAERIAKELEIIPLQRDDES
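In this qHTS, compounds (final up to 46 uM) act on CHO-M1 cells that are then activated through the M1 receptor with carbachol, in pH 7.4 buffer containing 50 mM LiCl, for 30 min. IP1 accumulation is quantified by the IP-One immunoassay.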
IMPase Li inh – membrane-permeable IMPase blocker, potentiated with lithium; AID 1457; actives 0.35% (n = 210,000); CHO-M1 cells, IP1 TR-FRET (IP-One), carbachol + lithium; Potency, µM (titrated, usually from 59.4 µM), for inactives: top-dose activity, negative = IMPase inhibition, most hits filed as inhibitors;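 note: IP1 builds up when IMPase is blocked and the TR-FRET signal falls; potency is the fitted concentration of half-maximal effect; plate controls were basal vehicle for no effect and high inhibitor control for full effect; nearly all actives have a fitted effect of over 50% in size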
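CHO-M1, 2000 cells/well, 16–30 h culture; cpd + low Li+, 30 min 37C; lysis with d2-IP1/Eu-anti-IP1 Ab, 10 min RT; TR-FRET 665/620 ratio and 620 channel; AC50 via Hill.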
ALOX12 inhib – 12-hLO (ALOX12) enzyme inhibition | AID 1452 | actives 0.12% (n = 150,000) | Potency, µM (titrated, usually from 57.1 µM), without a hit: at the highest dose activity change, negative = inhibition, actives largely listed as inhibitors | purified 12-hLO, xylenol orange hydroperoxide absorbance | P18054; note: potency is the fitted concentration of half-maximal effect; nearly all actives have a fitted effect of over 55% in size
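150 nM 12hLO, 25 mM Hepes pH 7.0 + 0.01% Triton X-100; cpd preinc 15 min RT; 40 uM arachidonic acid, 30 min RT; Fe-XO 30 min; A573/A405 ratio as read-out.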
Numbers without * were called inactive; ? = inconclusive; . = no result given; [ ] = another dose, or the depositor's remark. This excerpt belongs to a sample that is enriched for hits. Unless noted, calls come from the whole dose curve; as a rule, active = well fitted curve in the direction sought with a large enough effect; inconclusive = small, poorly fitted or top-dose-only effect, or another doubt; inactive = no such curve, though single readings can be large; an effect the other way counts as inactive or inconclusive. Unless noted, % is set by controls: 0 for no effect and ±100 for the full control effect.

SMILES	PNC assembly inh	ALOX15B inhib	IMPase cell inh	IMPase Li inh	ALOX12 inhib
O=C(COc1ncnc2c(Cl)cc(Cl)cc12)NC1CCCCCC1	-29	-9%	9	22µM*	3%
O=c1c2c(ncn2C2CCCC2)n(Cc2ccccc2)c(=O)n1CCOc1ccccc1	-27	.	16	24%	-7%
N#Cc1cn(-c2ccccc2)nc1-c1ccc2c(c1)OCCO2	-100*	-7%	5	?	0%
N#Cc1cc2c(nc1SCC(=O)Nc1nccs1)CCCCC2	?	0%	?	?	-3%
Cc1cc(C)c2[nH]c(=O)c(CN(CC3CCCO3)C(=S)NCc3ccco3)cc2c1 (stereo not given)	-82*	.	.	6%	1%
CCc1cccc2nc3c(c([Si](C)(C)C)c12)Cn1c-3cccc1=O	.	-11%	.	-4%	-2%
O=C(NCCOC(=O)c1ccncc1)c1ccccc1	-6	5%	3	-14%[38.3 µM]	-1%
COc1ccccc1NC(=S)N(Cc1ccco1)Cc1cc2ccc(C)c(C)c2[nH]c1=O	-84*	.	.	-1%	-11%
CCCCc1ccc(-c2csc(/C(C#N)=C\c3ccco3)n2)cc1	-111*	.	.	12%	-5%
O=C(CN1CCSCC1)N/N=C/c1ccc(F)c(F)c1	-113*	0%	4	12%[38.3 µM]	-1%
C[C@@H]1CC[C@]2(C(=O)O)CC[C@]3(C)C(=CCC4[C@@]5(C)C[C@@H](O)[C@H](O)[C@@](C)(CO)C5CC[C@]43C)C2[C@H]1C (stereo not given in full)	.	17%[0.0915 µM]	.	0%	-1%[0.00818 µM]
CS(=O)(=O)N(CC(=O)NCc1ccncc1)c1ccc(F)c(Cl)c1	.	.	.	7%	.
O=C(CC1NCCNC1=O)Nc1ccc2c(c1)OCO2 (stereo not given)	-91*	2%	5	41%[38.3 µM]	0%
CCN(CC)c1ccc(NC(=O)c2cc(OC)cc(OC)c2)c(C)c1	-89*	-3%	19	34%[38.3 µM]	-2%
Cn1c(=O)c2c(nc(NC3CCCCC3)n2CC(O)COc2ccccc2)n(C)c1=O (stereo not given)	14	2%	5	-4%[38.3 µM]	-2%
O=S(=O)(c1ccc(F)cc1)N1CCN(c2ccccc2)CC1	0	10%	8	43%[38.3 µM]	2%
Cc1ccc(NS(=O)(=O)c2ccc(OCC(=O)NCc3ccco3)cc2)cc1	25	-6%	3	9%[38.3 µM]	-4%
N#Cc1ccc(CSc2nnc(-c3cccs3)n2-c2ccccc2)cc1	?	-12%	17	46%[38.3 µM]	-8%
COc1ccc(CN2C(=O)NC3(CCOc4ccccc43)C2=O)cc1F (stereo not given)	-80*	.	6	-2%	-4%
COc1ccc(-c2ccc(C#N)c(SCC(=O)NCCc3ccccc3)n2)cc1OC	7	.	-2	-15%	-1%
COc1ccc(CCNC(=O)c2nc3ncccn3n2)cc1OC	-107*	-1%	0	20%[38.3 µM]	3%
CCCCNS(=O)(=O)c1ccc2nc(-c3cccnc3)cc(C(=O)NCCCOCC)c2c1	.	.	.	11µM*	.
COC(=O)c1sc(N2C(=O)C(=O)/C(=C(/O)c3ccccc3)C2c2ccco2)nc1C (stereo not given)	-84*	.	.	-18%	16%
O=C(Nc1ccccc1N1CCCCC1)c1ccc(-c2ccc(Cl)cc2)o1	-82*	.	.	11%	1%
Cc1nc(=O)c(-c2ccccc2)c(C)n1-c1cccc(C(=O)O)c1	-101*	1%	3	.	-8%
SMILES	PNC assembly inh	ALOX15B inhib	IMPase cell inh	IMPase Li inh	ALOX12 inhib
CCC1=Nc2cc(C(=O)N3CCC(C)CC3)ccc2Sc2ccc(C)cc21	.	.	-5	.	.
O=C(COC(=O)CSc1ccc2ccccc2c1Br)NC1CC1	.	.	.	10µM*	.
C[C@@]12CCC(=O)C=C1CC[C@@H]1[C@@H]2[C@H](O)C[C@]2(C)[C@@H]1CC[C@]2(O)C(=O)CO	.	6%[25.6 µM]	.	.	-3%[25.6 µM]
CC1CCCCC1NC(=O)c1cncc(Br)c1 (stereo not given)	-81*	10%	6	0%[38.3 µM]	3%
O=C(/C=C/NCC(=O)c1ccccc1)c1ccc(Br)cc1	-97*	.	-6	-4%	-24%
COC(=O)c1cc(NC(=O)CN(c2ccccc2)S(=O)(=O)N(C)C)ccc1Cl	.	.	3	.	.
Cn1c(N)c(C(=O)COC(=O)c2ccnc3ccccc23)c(=O)n(C)c1=O	-85*	-5%	.	?	-9%
COc1nc(-c2ccccc2)ccc1-c1noc(-c2ccc(F)cc2)n1	-9	7%	2	8.9µM*	-8%
COC(=O)CC1c2ccccc2C(Cc2ccc(OC)cc2)C(C)N1C(=O)OC (stereo not given)	.	.	.	6%	0%[11.4 µM]
CCOC(=O)CCC(NC(=O)CCC(=O)NC(CCC(=O)OCC)C(=O)OCC)C(=O)OCC (stereo not given)	-134*	.	.	-8%	0%
c1ccc2c[n+](CCCC[n+]3ccc4ccccc4c3)ccc2c1	.	9%[11.4 µM]	.	12%	-2%[11.4 µM]
COc1ccc(-c2nc(C#N)c(NCCc3ccccc3)o2)cc1	-100*	.	12	12%	-8%
Cc1cc2nnc(SCc3ccc(F)cc3)n2c2ccccc12	.	.	-1	.	.
COc1cccc([C@@H]2Oc3ccc(Br)cc3C[C@H]2O)c1	.	.	.	5%	.
NC(N)=N/N=C(/c1ccccc1)c1ccc(O)cc1O	.	2%[11.4 µM]	.	2%	2%[11.4 µM]
COc1ccccc1C(=O)N(c1ccc(C)cc1)S(=O)(=O)c1ccc(Cl)cc1	.	.	-3	.	.
FC(F)(F)c1ccc(-c2noc(-c3ccccc3)c2I)cc1	.	-6%[0.0915 µM]	.	15%	-1%[0.00818 µM]
CC12CC[C@@](C(=O)O)(C(=O)C1=O)C2(C)C	.	.	.	7%	.
CC(C)(C)NC(=S)NNC(=O)c1ccncc1	-114*	.	.	5%	4%
O=C(N/N=C/c1cccc(O)c1)c1ccc(COc2cccc3cccnc23)cc1	.	.	.	-5%	.
O=c1sc(N2CCN(c3ccc(F)cc3)CC2)nc2ccsc12	0	2%	6	22µM*	-1%
COc1ccc(Cn2c(SCc3ccc(C)cc3)nc3cc(OC)c(OC)cc3c2=N)cc1Cl	16	42%	16	30%[38.3 µM]	5%
COc1ccc(C(=O)N[C@H](C(=O)Nc2ccc(OC)nc2)C(C)C)cc1	-112*	-3%	1	9%[38.3 µM]	0%
CCC(C)NC(=O)CCSCCC(=O)NC(C)CC (stereo not given)	-104*	.	.	-10%	0%
C=Cc1ccc(C=C)cc1	.	-12%	.	6%	4%
CN1C(=O)C(=O)N(CC(=O)N2CCc3ccccc32)C1=O	20	-1%	-14	17%[38.3 µM]	5%
COc1cccc(C(=O)N2CCN(C(=O)c3cccc4ccccc34)CC2)c1OC	9	0%	7	12%[38.3 µM]	-3%
Cc1cc(=O)c2c(O)c3c(O)cc(=O)c4c3c3c(cc(O)c1c23)C(C)(C)C=4O	.	.	.	-19%	.
CC1(O)/C=C\C=C(\CO)C2CC(C)(C)C2(O)CC1 (stereo not given)	.	.	.	15%	.

Screening data deposited in PubChem by National Center for Advancing Translational Sciences (NCATS).
